“And” between values parts separate entries of the source, which are not always exact repeats. Identical values can stand only once. For some of these results: Entries with a potency or affinity are not part of this list. More than one record can exist for a structure, and the calls need not agree. The source made the active and inactive calls.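 Rule for the calls, unless noted: active = thallium flux through the channel raised or lowered by more than 3 SD from vehicle-only wells, actives on both sides; inactive = the rest.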
Tests used:
[1] = polyglutamine-triggered caspase-3 activation inhibitors, cell-based (AID 1583); conditions: polyglutamine-induced caspase-3 activation, cell assay; stronger effect = higher value;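 tested at 10 µM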
[2] = suppressors of polyQ aggregation in yeast, 75Q-TubU reporter (AID 1593); conditions: Yeast 75Q polyglutamine aggregation reporter
[3] = rescue of polyQ-huntingtin neuronal dysfunction in worms, whole organism, C. elegans mechanosensory neurons, N-terminal huntingtin (AID 1599); conditions: touch response, stronger effect = higher value
[4] = inhibitors of mitochondrial cytochrome c release, biochemical, purified mitochondria (AID 1603); conditions: stronger effect = lower value;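 note: mouse liver mitochondria challenged with calcium chloride; signal normalized to the plate average as 100%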
[5] = inhibitors of polyQ protein aggregation (AID 1604); conditions: polyglutamine-induced protein aggregation inhibition assay; stronger effect = higher value; tested at 2.5 µM
[6] = enhancers of glutamate uptake in motor neurons, MN-1 cell line (AID 1612); conditions: MN-1 motor neuron cells, stronger effect = higher value;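 note: tested at 1 µM final; 0% = mean of DMSO vehicle wells on each plate; positive means more glutamate uptake than control and negative means less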
[7] = suppressors of polyglutamine aggregation in yeast, 75Q-TubH (AID 1616); conditions: S. cerevisiae 75Q-TubH polyglutamine aggregation suppression; stronger effect = higher value
[8] = viability rescue of complex I mutant cybrids, primary screen, cell-based, galactose medium, ATP luminescence (AID 1645843;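 active = z-score of at least 1.8 in each of two replicates, scored against plate mean and spread of sample wells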;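 note: positive z means more ATP and so rescue of galactose-driven cybrid death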); conditions: complex I mutant cybrid cells, 72 h, stronger effect = higher value
[9] = LFS_MB_P medulloblastoma growth inhibition, cell-based, chromothripsis tumors, cisplatin or BGB combos (AID 1671449; in the data active = inhibition above about 80%;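 note: cells exposed for 96 hours; 0% = vehicle DMSO and 100% = killing by high DMSO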); conditions: LFS_MB_P medulloblastoma cells
[10] = Cy5 fluorescence interference with SSB-bound oligo, artefact control for HCV NS3 helicase inhibitor project, biochemical, NIH Clinical Collection, E. coli SSB (AID 743268; call rule not given here)
[11] = tested on: Hepatitis C virus NS3 helicase; experiment: HCV NS3 helicase inhibitors, primary screen, biochemical, fluorescence polarization, NIH Clinical Collection (AID 743270; call rule not given here); conditions: NS3 helicase binding to Cy5-dT15 DNA, stronger effect = higher value, concentration not given here
[12] = target: Single-stranded DNA-binding protein (Escherichia coli (strain K12)) (UniProt P0AGE0); experiment: E. coli SSB displacement from DNA, counter-screen for HCV NS3 helicase inhibitor project, biochemical, fluorescence polarization, NIH Clinical Collection (AID 743271; in the data active = inhibition above about 28%); conditions: stronger effect = higher value, concentration not given here
[13] = fluorescence interference in NS3h assay format, artefact control for HCV NS3 helicase inhibitor project, biochemical, NIH Clinical Collection (AID 743272; call rule not given here;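 note: HCV NS3 helicase with a Cy5 labelled single stranded DNA probe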); conditions: fluorescence interference counterscreen, stronger effect = lower value
F380Y/beta4 = experiment: modulators of BK channel variants, profiling panel, selectivity assay, cell-based, U2OS BacMam, thallium flux, beta subunits (AID 1259406); conditions: at 30 µM;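 note: initial slope of Thallos dye fluorescence rise after thallium is added; log ratio against the mean of 0.3% DMSO vehicle wells on the same plate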
[14] = target: Calcium-activated potassium channel subunit alpha-1 (Homo sapiens) + Leucine-rich repeat-containing protein 26 (Homo sapiens) (UniProt Q12791+Q2I0M4); experiment: as above; conditions: F380Y/Slo1WT/gamma1, at 30 µM
R275C = experiment: as above; conditions: at 30 µM
R275C/beta1 = experiment: as above; conditions: at 30 µM
R275C/beta2Delta = experiment: as above; conditions: at 30 µM
R275C/beta4 = experiment: as above; conditions: at 30 µM
R275C/Slo1WT/beta2 = experiment: as above; conditions: at 30 µM

Sequence of Calcium-activated potassium channel subunit alpha-1 (Homo sapiens) + Leucine-rich repeat-containing protein 26 (Homo sapiens) (Q2I0M4 whole entry, looked up, one chain of several): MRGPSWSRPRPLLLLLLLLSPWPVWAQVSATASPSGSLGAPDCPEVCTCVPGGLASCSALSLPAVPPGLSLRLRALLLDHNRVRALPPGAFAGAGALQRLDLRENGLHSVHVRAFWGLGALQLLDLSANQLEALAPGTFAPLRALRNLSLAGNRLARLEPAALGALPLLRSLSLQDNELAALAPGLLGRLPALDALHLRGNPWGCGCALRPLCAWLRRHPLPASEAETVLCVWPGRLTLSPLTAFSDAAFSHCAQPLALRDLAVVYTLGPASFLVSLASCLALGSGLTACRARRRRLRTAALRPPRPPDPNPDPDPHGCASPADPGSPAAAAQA

**Q.** What does the source list for `CCN(CC)CCCC(C)Nc1c2ccc(Cl)cc2nc2ccc(OC)cc12` (stereo not given)?
**A.** inhibition [1]: -263%; score [2]: 0.79; rescue above control [3]: 26.7; cytochrome c release ratio [4]: 1.44; inhibition of aggregation [5]: 77.3%; glutamate uptake change [6]: 2.03%; aggregation suppression score [7]: 1.04; z-score [8]: -1.35 (inactive) and -2.13 (inactive); inhibition ([9]; at 0.5 µM, stronger effect = higher value): -9.53% (inactive); inhibition ([9]; measured here: combination with BGB IC20, at 0.005 µM): 13.9%; inhibition ([9]; measured here: combination with BGB IC40, at 0.005 µM): 18.9%; inhibition ([9]; measured here: combination with BGB IC40, at 0.05 µM): 6.94%; inhibition ([9]; measured here: combination with cisplatin, at 0.5 µM, stronger effect = higher value): -29.9%; inhibition ([9]; measured here: combination with cisplatin, at 5 µM, stronger effect = higher value): 113%

**Q.** With `Oc1ccc(/C=C/c2cc(O)cc(O)c2)cc1` as the compound, how does the fluorescence ratio [10] read?
**A.** The fluorescence ratio was 0.95 (inactive).

**Q.** What about the inhibition [11] of the same compound?
**A.** The inhibition was -2.84% (inactive).

**Q.** And the inhibition [12]?
**A.** Its inhibition is -2.76% (inactive).

**Q.** And the fluorescence ratio [13]?
**A.** The fluorescence ratio was 0.93 (inactive).

**Q.** What about the z-score [8] of the same compound?
**A.** Its z-score is 2.52 (active) and 1.26 (inactive).

**Q.** What about the log fold change Tl+ flux (F380Y/beta4) of the same compound?
**A.** Its log fold change Tl+ flux is 0.154 (active).

**Q.** And the log fold change Tl+ flux [14]?
**A.** The log fold change Tl+ flux was 0.0893 (inactive).

**Q.** And the log fold change Tl+ flux (R275C)?
**A.** The log fold change Tl+ flux was 0.00518 (inactive).

**Q.** What about the log fold change Tl+ flux (R275C/beta1) of the same compound?
**A.** Its log fold change Tl+ flux is 0.139 (active).

**Q.** What about the log fold change Tl+ flux (R275C/beta2Delta) of the same compound?
**A.** The log fold change Tl+ flux was 0.139 (active).

**Q.** What about the log fold change Tl+ flux (R275C/beta4) of the same compound?
**A.** Its log fold change Tl+ flux is 0.092 (active).

**Q.** What about the log fold change Tl+ flux (R275C/Slo1WT/beta2) of the same compound?
**A.** The log fold change Tl+ flux was 0.0308 (inactive).

**Q.** With `CCC1(c2ccccc2)C(=O)NCNC1=O` as the compound, how does the inhibition [1] read?
**A.** Its inhibition is 9.61%.

**Q.** What about the score [2] of the same compound?
**A.** Its score is 1.24.

**Q.** What about the rescue above control [3] of the same compound?
**A.** The rescue above control was -6.81.

**Q.** And the cytochrome c release ratio [4]?
**A.** Its cytochrome c release ratio is 1.19.

**Q.** What about the inhibition of aggregation [5] of the same compound?
**A.** The inhibition of aggregation was 63%.

**Q.** And the glutamate uptake change [6]?
**A.** Its glutamate uptake change is -24.4%.

**Q.** And the aggregation suppression score [7]?
**A.** Its aggregation suppression score is 1.22.

**Q.** And the fluorescence ratio [10]?
**A.** Its fluorescence ratio is 1.04 (inactive).

**Q.** And the inhibition [11]?
**A.** Its inhibition is -2.27% (inactive).

**Q.** What about the inhibition [12] of the same compound?
**A.** Its inhibition is -0.48% (inactive).

**Q.** What about the fluorescence ratio [13] of the same compound?
**A.** The fluorescence ratio was 0.97 (inactive).

**Q.** What about the z-score [8] of the same compound?
**A.** The z-score was 1.15 (inactive) and 0.365 (inactive) and 1.9 (inactive).

**Q.** And the log fold change Tl+ flux (F380Y/beta4)?
**A.** The log fold change Tl+ flux was 0.00245 (inactive).

**Q.** And the log fold change Tl+ flux [14]?
**A.** The log fold change Tl+ flux was 0.023 (inactive).

**Q.** What about the log fold change Tl+ flux (R275C) of the same compound?
**A.** Its log fold change Tl+ flux is -0.0184 (inactive).

**Q.** What about the log fold change Tl+ flux (R275C/beta1) of the same compound?
**A.** Its log fold change Tl+ flux is -0.0109 (inactive).

**Q.** And the log fold change Tl+ flux (R275C/beta2Delta)?
**A.** The log fold change Tl+ flux was -0.0215 (inactive).

**Q.** What about the log fold change Tl+ flux (R275C/beta4) of the same compound?
**A.** Its log fold change Tl+ flux is 0.0127 (inactive).

**Q.** And the log fold change Tl+ flux (R275C/Slo1WT/beta2)?
**A.** The log fold change Tl+ flux was -0.0237 (inactive).

**Q.** Which results are given for `CC(C)NCC(O)c1ccc(O)c(O)c1` (stereo not given)?
**A.** inhibition [1]: 19.5%; score [2]: 1.1; rescue above control [3]: 7.5; cytochrome c release ratio [4]: 0.68; inhibition of aggregation [5]: 84.7%; glutamate uptake change [6]: -0.29%; aggregation suppression score [7]: 1.28; fluorescence ratio [10]: 1.01 (inactive); inhibition [11]: -5% (inactive); inhibition [12]: -0.48% (inactive); fluorescence ratio [13]: 0.95 (inactive); log fold change Tl+ flux (F380Y/beta4): 0.0647 (inactive); log fold change Tl+ flux [14]: -0.00786 (inactive); log fold change Tl+ flux (R275C): 0.0272 (inactive); log fold change Tl+ flux (R275C/beta1): -0.0419 (inactive); log fold change Tl+ flux (R275C/beta2Delta): 0.00121 (inactive); log fold change Tl+ flux (R275C/beta4): 0.0195 (inactive); log fold change Tl+ flux (R275C/Slo1WT/beta2): -0.00526 (inactive)

**Q.** Which inhibition [1] does the source give for `CCN(CCO)CCCC(C)Nc1ccnc2cc(Cl)ccc12` (stereo not given) here?
**A.** Its inhibition is -6.7%.

**Q.** And the score [2]?
**A.** The score was 1.54.

**Q.** And the rescue above control [3]?
**A.** Its rescue above control is -3.82.

**Q.** What about the cytochrome c release ratio [4] of the same compound?
**A.** The cytochrome c release ratio was 0.8.

**Q.** What about the inhibition of aggregation [5] of the same compound?
**A.** The inhibition of aggregation was 27.4%.

**Q.** What about the glutamate uptake change [6] of the same compound?
**A.** Its glutamate uptake change is 0%.

**Q.** What about the aggregation suppression score [7] of the same compound?
**A.** Its aggregation suppression score is 1.3.

Reference: PubChem BioAssay
